For assay [1], the system named is PRMT1 (protein arginine N-methyltransferase 1). The experiment in a line: small molecules binding arginine methyltransferase PRMT1 – biochemical, small-molecule microarray, 635 nm fluorescence, primary screen (AID 1088).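 Also: binding of Prmt1 protein to compounds spotted on small-molecule microarray slides.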 Conditions: higher = more signal.
The nature of assay [2]: growth effects on S. cerevisiae YJM789 – YJM789 clinical isolate, OD600, 24 h, basal, primary screen (AID 1089).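 Also: growth of clinical yeast isolate S. cerevisiae YJM 789 seeded 1000 cells per well; test concentration not given here.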 Conditions: higher = more signal, called active from +8 up or from −8 down.
Assay [3] is described as follows: S. pombe growth modifiers, basal conditions – strain 972, OD600, 24 h, no modulator, primary screen (AID 1090).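 Also: basal condition with compound alone and no growth modifier present; test concentration not given here.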 The following applies: S. pombe 972 growth, higher = more signal, called active from +8 up or from −8 down.
The nature of assay [4]: budding yeast growth modifiers under rapamycin – strain BY4716, OD600, 96 h, primary screen (AID 1091). Also: test concentration not given here. Conditions: S. cerevisiae BY4716 + rapamycin, higher = more signal, called active from +8 up or from −8 down.
In assay [5] the target is Torsin-1A-interacting protein 2 (Homo sapiens) (UniProt Q8NFQ8). The experiment in a line: small molecules binding lysate-expressed LULL1 – cell lysate, human LULL1 lysate, 635/667 nm fluorescence, primary screen (AID 1092).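 Also: probe is lysate of COS7 cells overexpressing human LULL1; score merges per-feature 667 nm fluorescence with signal-to-noise.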 The following applies: small-molecule microarray, hLULL1 lysate binding, 635 nm fluorescence; higher = more signal.
Sequence of Torsin-1A-interacting protein 2 (Homo sapiens) (Q8NFQ8 whole entry, looked up): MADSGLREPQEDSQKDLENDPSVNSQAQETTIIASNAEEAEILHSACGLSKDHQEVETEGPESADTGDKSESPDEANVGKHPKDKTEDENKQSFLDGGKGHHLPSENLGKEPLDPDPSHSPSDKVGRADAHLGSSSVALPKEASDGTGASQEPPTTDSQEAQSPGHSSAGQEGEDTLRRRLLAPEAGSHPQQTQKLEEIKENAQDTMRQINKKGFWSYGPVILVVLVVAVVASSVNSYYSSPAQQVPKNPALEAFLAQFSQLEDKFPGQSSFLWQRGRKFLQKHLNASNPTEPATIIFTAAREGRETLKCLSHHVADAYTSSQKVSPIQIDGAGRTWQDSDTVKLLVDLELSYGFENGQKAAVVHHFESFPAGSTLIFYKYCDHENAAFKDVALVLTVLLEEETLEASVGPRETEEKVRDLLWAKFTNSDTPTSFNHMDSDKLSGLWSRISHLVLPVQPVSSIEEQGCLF
A short description of assay [6]: optical density change of DRC41 E. coli – strain DRC41, OD650, 24 h, E. coli filamentation project, primary screen (AID 1093).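 Also: MC1000 strain lacking acrAB efflux and sulA so SOS filamentation is blocked; test concentration not given here.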 The following applies: E. coli DRC41 growth, higher = more signal, called active from +8 up or from −8 down.
Assay [7] can be described thus: probe aLefty2 binding to arrayed compounds – biochemical, biotinylated probe, 635/667 nm fluorescence, primary screen (AID 1094).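 Also: score merges spot fluorescence near 667 nm with spot signal-to-noise ratio.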 Conditions: small-molecule microarray, higher = more signal.
Assay [8] deals with Noggin (protein binding on small-molecule microarray). The experiment in a line: small molecules binding Noggin protein – biochemical, 635/667 nm fluorescence, primary screen (AID 1095).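 Also: score merges 667 nm feature fluorescence with signal to noise over triplicate slides.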 The following applies: 635 nm fluorescence, higher = more signal.
Assay [9] has as its target Neurogenic locus notch homolog protein 3 (Homo sapiens) (UniProt Q9UM47). The experiment in a line: small molecules binding NOTCH3 protein – biochemical, 635/667 nm fluorescence, primary screen (AID 1096). The following applies: small-molecule microarray, 635 nm fluorescence, higher = more signal.
Assay [10] in a line: probe aEGFR binding to arrayed compounds – biochemical, biotinylated probe, 635/667 nm fluorescence, primary screen (AID 1097).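 Also: probe is a biotinylated anti-EGFR antibody binding compounds printed on slides; score combines fluorescence near 667 nm and signal to noise of each spot.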 The following applies: small-molecule microarray, higher = more signal.
Assay [11] concerns Plasmodium falciparum Sir2 (PF13_0152, Sir2A). The experiment in a line: Plasmodium falciparum Sir2A binding compounds – biochemical, small-molecule microarray, 635 nm fluorescence, primary screen (AID 1098).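 Also: score merges spot fluorescence intensity with its signal-to-noise ratio.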 Conditions: fluorescence 635 nm, higher = more signal.
Assay [12] in a line: probe aDKK1 binding to arrayed compounds – biochemical, biotinylated probe, 635/667 nm fluorescence, primary screen (AID 1099).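 Also: score merges 667nm spot fluorescence with signal to noise across triplicate slides; reference of the scale not given here.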 Conditions: small-molecule microarray, higher = more signal.
A short description of assay [13]: probe aCHRDL2 binding to arrayed compounds – biochemical, biotinylated probe, 635/667 nm fluorescence, primary screen (AID 1100). The following applies: small-molecule microarray, higher = more signal.
Assay [14] in a line: change in splice reporter luminescence, either direction, cell-based, HEK293, spliceosome inhibition project, primary screen (AID 1101).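 Also: HEK293 cells carrying a splicing-competent luciferase reporter gene; test concentration not given here.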 The following applies: HEK293 splicing luciferase reporter, 24 h, higher = more signal, called active from +8 up or from −8 down. A general note: Reporter assays use an easily measured gene product as a stand-in for the process of interest.
Assay [15] concerns the target Fibroblast growth factor 10 (Homo sapiens) (UniProt O15520). The experiment in a line: compounds binding fibroblast growth factor 10 – biochemical, small-molecule microarray, 635 nm fluorescence, primary screen (AID 1102). The following applies: FGF10 binding, fluorescence 635 nm, higher = more signal.
Assay [16] concerns glycogen synthase kinase-3 (GSK3A per assay name; protocol says GSK3B). The experiment in a line: compounds binding glycogen synthase kinase-3 – biochemical, small-molecule microarray, 635 nm fluorescence, GSK3A, primary screen (AID 1103). Also: the record names both GSK3A and GSK3B. Conditions: fluorescence 635 nm, higher = more signal.
For assay [17], the target named is Epidermal growth factor receptor (Homo sapiens) (UniProt P00533). The experiment in a line: compounds binding epidermal growth factor receptor – biochemical, small-molecule microarray, 635 nm fluorescence, primary screen (AID 1104).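 Also: score merges 667 nm emission intensity with spot signal to noise over triplicate slides.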 The following applies: EGFR binding, higher = more signal.
Sequence of Epidermal growth factor receptor (Homo sapiens) (P00533 whole entry, looked up): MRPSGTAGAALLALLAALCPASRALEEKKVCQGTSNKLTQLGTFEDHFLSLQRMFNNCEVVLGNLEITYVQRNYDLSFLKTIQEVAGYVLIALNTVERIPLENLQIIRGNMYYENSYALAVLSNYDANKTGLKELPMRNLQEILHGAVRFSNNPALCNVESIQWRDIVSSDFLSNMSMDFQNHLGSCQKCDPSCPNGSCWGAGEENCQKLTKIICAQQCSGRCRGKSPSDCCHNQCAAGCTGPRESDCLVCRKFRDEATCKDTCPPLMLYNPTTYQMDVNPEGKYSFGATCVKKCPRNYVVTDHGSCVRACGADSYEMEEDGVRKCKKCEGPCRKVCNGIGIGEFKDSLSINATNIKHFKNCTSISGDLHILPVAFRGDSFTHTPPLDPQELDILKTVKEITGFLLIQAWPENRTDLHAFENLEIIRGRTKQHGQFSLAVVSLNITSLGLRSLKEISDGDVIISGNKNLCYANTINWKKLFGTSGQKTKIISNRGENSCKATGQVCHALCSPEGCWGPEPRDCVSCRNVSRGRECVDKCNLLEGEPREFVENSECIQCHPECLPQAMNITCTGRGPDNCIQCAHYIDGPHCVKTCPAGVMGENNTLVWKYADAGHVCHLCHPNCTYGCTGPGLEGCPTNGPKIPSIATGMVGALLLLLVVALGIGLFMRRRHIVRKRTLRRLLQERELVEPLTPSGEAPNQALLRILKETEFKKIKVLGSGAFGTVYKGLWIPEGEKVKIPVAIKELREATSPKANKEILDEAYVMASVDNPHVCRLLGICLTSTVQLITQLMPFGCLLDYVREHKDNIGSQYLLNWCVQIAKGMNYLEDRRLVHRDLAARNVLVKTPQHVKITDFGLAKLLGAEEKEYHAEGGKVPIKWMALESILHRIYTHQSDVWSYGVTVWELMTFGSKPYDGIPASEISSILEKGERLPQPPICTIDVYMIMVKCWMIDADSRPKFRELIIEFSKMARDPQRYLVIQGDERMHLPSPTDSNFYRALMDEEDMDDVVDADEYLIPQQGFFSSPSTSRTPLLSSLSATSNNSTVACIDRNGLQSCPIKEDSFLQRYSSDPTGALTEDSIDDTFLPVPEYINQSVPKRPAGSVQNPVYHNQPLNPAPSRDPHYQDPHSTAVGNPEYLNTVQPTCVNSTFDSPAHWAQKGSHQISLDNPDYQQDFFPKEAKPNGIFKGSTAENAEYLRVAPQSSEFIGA
The target in assay [18] is Follistatin-related protein 3 (Homo sapiens) (UniProt O95633). The assay can be described thus: compounds binding follistatin-related protein 3 – biochemical, small-molecule microarray, 635 nm fluorescence, primary screen (AID 1105).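 Also: score merges emission near 667 nm and signal to noise per printed spot across three slides.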 Conditions: FSTL3 binding, higher = more signal.
Sequence of Follistatin-related protein 3 (Homo sapiens) (O95633 whole entry, looked up): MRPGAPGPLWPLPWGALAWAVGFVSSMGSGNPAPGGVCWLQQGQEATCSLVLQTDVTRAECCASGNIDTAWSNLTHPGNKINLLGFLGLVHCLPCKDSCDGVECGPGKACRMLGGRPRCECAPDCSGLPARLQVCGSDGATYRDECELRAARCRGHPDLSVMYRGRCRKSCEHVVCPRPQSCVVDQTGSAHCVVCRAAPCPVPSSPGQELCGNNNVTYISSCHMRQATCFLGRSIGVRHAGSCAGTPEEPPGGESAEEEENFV
Assay [19] concerns the target Dickkopf-related protein 1 (Homo sapiens) (UniProt O94907). The experiment in a line: small molecules binding DKK1 protein – biochemical, small-molecule microarray, 635 nm fluorescence scan, primary screen (AID 1106).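 Also: score merges emission near 667 nm with signal to noise over three replicate slides.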 Conditions: higher = more signal.
The subject of assay [20] is Inhibin beta A chain (activin A). The assay can be described thus: small molecules binding activin A – biochemical, small-molecule microarray, 635 nm fluorescence scan, primary screen (AID 1107).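 Also: mouse activin A protein probed at 4.33 µg/mL on printed slides; score merges bound-protein fluorescence near 667 nm with spot signal-to-noise.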 The following applies: INHBA, higher = more signal.

Activity calls are given as the source filed them.

Sequence of Dickkopf-related protein 1 (Homo sapiens) (O94907 whole entry, looked up): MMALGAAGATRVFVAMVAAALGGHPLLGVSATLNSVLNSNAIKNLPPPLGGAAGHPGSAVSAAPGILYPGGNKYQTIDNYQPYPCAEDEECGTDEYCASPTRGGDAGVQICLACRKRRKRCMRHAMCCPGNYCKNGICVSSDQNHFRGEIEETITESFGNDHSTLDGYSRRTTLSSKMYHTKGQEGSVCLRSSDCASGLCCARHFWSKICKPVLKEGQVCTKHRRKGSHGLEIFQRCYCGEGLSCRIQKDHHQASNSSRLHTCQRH
Sequence of Neurogenic locus notch homolog protein 3 (Homo sapiens) (Q9UM47 whole entry, looked up): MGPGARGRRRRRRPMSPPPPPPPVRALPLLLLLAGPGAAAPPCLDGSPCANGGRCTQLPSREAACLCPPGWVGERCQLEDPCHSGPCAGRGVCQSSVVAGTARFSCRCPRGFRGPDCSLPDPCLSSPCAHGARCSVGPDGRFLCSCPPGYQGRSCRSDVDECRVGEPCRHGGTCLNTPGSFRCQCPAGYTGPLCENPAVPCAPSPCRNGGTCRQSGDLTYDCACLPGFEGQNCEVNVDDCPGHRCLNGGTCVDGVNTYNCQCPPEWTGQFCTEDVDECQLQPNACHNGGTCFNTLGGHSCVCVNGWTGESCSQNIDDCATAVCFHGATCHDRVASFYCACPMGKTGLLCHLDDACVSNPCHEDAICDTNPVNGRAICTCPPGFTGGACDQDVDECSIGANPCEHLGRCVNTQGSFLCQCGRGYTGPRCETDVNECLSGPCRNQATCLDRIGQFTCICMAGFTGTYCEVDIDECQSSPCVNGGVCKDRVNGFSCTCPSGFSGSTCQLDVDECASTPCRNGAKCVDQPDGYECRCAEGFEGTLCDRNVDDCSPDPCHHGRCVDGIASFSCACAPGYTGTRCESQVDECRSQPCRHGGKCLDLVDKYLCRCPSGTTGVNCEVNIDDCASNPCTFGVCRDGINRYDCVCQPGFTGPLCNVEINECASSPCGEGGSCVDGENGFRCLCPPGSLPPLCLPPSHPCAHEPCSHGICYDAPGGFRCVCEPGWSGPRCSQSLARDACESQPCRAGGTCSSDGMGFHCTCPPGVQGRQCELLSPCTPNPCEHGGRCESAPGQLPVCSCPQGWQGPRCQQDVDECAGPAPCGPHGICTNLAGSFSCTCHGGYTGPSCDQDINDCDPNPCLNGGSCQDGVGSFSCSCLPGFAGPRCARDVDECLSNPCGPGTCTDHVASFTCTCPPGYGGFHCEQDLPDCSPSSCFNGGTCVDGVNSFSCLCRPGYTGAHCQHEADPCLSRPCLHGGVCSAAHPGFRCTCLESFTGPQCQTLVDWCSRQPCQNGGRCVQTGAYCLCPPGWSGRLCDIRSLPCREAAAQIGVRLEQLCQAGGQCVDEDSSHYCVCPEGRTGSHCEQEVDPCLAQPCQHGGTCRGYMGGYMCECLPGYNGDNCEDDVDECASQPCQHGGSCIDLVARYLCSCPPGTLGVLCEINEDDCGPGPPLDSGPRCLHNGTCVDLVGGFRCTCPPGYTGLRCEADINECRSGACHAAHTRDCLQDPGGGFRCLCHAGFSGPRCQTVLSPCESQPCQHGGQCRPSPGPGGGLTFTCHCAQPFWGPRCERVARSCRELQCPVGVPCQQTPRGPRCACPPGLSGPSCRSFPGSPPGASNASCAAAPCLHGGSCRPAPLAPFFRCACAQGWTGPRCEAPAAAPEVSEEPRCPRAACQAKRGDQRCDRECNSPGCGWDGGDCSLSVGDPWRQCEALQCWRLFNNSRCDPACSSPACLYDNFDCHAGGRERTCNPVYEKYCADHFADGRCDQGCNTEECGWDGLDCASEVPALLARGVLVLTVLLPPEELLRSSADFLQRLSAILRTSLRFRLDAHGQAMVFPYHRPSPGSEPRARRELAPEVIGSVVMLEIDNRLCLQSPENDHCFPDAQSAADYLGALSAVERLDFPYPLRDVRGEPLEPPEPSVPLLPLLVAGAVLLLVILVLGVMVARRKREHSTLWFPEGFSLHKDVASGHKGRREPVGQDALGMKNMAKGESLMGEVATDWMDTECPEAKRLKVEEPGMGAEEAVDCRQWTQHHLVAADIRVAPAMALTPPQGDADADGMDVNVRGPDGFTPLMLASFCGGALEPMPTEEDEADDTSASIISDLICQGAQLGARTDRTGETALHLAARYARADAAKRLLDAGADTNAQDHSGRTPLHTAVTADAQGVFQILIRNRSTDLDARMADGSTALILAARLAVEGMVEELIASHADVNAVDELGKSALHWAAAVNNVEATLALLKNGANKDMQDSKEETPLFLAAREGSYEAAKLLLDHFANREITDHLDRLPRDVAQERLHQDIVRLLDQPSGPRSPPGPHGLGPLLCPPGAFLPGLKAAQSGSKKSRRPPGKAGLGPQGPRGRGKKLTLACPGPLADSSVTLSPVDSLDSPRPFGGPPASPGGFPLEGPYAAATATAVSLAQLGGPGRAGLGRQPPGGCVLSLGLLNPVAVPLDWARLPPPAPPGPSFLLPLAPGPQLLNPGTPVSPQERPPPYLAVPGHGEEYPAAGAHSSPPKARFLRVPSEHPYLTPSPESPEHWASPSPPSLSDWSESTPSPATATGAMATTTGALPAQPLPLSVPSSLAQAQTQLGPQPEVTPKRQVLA
Sequence of Fibroblast growth factor 10 (Homo sapiens) (O15520 whole entry, looked up): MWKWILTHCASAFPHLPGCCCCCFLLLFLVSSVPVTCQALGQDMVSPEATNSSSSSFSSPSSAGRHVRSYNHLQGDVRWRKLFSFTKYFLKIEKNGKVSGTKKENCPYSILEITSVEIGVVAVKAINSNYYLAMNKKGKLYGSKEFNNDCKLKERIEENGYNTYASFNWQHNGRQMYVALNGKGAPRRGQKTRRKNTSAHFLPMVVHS

For the molecule `O=C1[C@H]2[C@H]3[C@H](O)[C@H](O)CC(=NOC[C@@H](O)COCc4ccco4)[C@@H]3CC[C@H]2C(=O)N1Cc1ccccc1`, the composite z-score in assay [1] was 1.53; in [5] it was 2.66; in assay [7], -0.166; in assay [8], 1.04; in assay [9], 0.841; in assay [10] it was 0.0673. For the same molecule, the composite z-score was -0.422 in assay [11]; -0.316 in assay [12]; -0.611 in [13]; 0.146 in assay [15]; 1.34 in [16]; 0.603 in assay [17]. Further, the composite z-score in assay [18] amounted to 1.51; in [19], 0.833; in [20], 1.34. The z-score in assay [2] was -0.444 (inactive); in [3] it was -0.801 (inactive); in [4] it was -1.63 (inactive); in [6], 0.267 (inactive); in assay [14], -0.153 (inactive).
In the case of `CC(=O)OC[C@H]1O[C@H](CCON=C(C)C)C=C[C@@H]1OC(C)=O`, the composite z-score was 0.0126 in [1]; 0.24 in assay [5]; -0.152 in [7]; 0.373 in assay [8]; 0.0158 in [9]; -0.0364 in [10]. Also, the composite z-score was 0.475 in assay [11]; -0.22 in assay [12]; 0.116 in [13]; -0.0068 in assay [15]; -0.329 in assay [16]; 0.187 in assay [17]. Further, the composite z-score came out at 0.296 in assay [18], 0.41 in assay [19] and 1.12 in assay [20]. The z-score in assay [2] is 0.765 (inactive); in assay [3], 0.568 (inactive); in assay [4] it was 0.748 (inactive); in assay [6], 0.193 (inactive); in assay [14], 0.384 (inactive).
As to `Cc1cc(C)c(-c2cc([C@H](C)ON=C[C@@H](C)[C@H](OCc3ccccc3)C(C)C)on2)c(C)c1`, the composite z-score in assay [1] was -0.903; in [5] it was -0.91; in assay [7], 0.0469; in assay [8], 0.481; in assay [9] it was 0.0065; in assay [10] it was -0.067. The composite z-score in assay [11] is -0.761; in [12] it was -0.143; in assay [13], -0.0987; in [15], 0.149; in [16] it was -1.17; in assay [17] it was -0.101. Besides, the composite z-score in assay [18] was -0.0283; in assay [19], -0.034; in [20], 0.874. Also, the z-score in assay [2] was 0.0494 (inactive); in assay [3] it was 0.217 (inactive); in assay [4], 0.817 (inactive); in [6], -0.461 (inactive); in [14] it was -0.34 (inactive).
For `CC(C)=CCCC(C)=CCON=C1C[C@@H](O)[C@@H](O)[C@@H]2[C@@H]3C(=O)N([C@@H](C)c4ccccc4)C(=O)[C@@H]3CC[C@@H]12`, the composite z-score was -0.744 in [1]; 0.676 in assay [5]; -0.166 in [7]; 0.331 in assay [8]; 0.508 in assay [9]; -0.111 in assay [10]. The composite z-score is 0.277 in assay [11]; -0.213 in assay [12]; -0.572 in [13]; 0.461 in assay [15]; 0.598 in assay [16]; 0.407 in assay [17]. The results for the composite z-score in [18], in [19] and in assay [20] were 0.319, 0.134 and 0.521, respectively. Besides, the z-score in [2] was -0.208 (inactive); in assay [3] it was 0.301 (inactive); in [4], -0.362 (inactive); in assay [6], 0.215 (inactive); in [14], -0.168 (inactive).
For `CCOC(=O)CCN1C(=O)[C@H]2[C@@H]3C(=CC[C@H]2C1=O)C(=O)[C@H]1O[C@H]1[C@H]3O`, the composite z-score is -0.571 in assay [1]; -0.0261 in assay [5]; -0.27 in [7]; -0.861 in [8]; -1.75 in assay [9]; -0.122 in assay [10]. The composite z-score in assay [11] is 1.1; in assay [12], -0.33; in assay [13], -0.291; in assay [15] it was -0.632; in [16] it was -0.837; in assay [17], -0.0633. The composite z-score in assay [18] was -1.16; in [19] it was -0.324; in assay [20], -0.483. The z-score was 0.151 (inactive) in assay [2]; 0.0483 (inactive) in assay [3]; -0.384 (inactive) in assay [4]; -0.518 (inactive) in assay [6]; 6.66 (inactive) in assay [14].

The values are drawn from PubChem BioAssay.
